Reference: PubChem BioAssay AID1159580 (chemical genetic matrix, 2015)
Values joined by “and” are separate entries in the source; they are usually repeats but may differ in a detail not shown here. Equal values may be shown once. The whole screen tested about 5,500 compounds, of which about 2,000 (36%) were called active. Inconclusive results (about 18%) are left out. Rule as the data show it: active = normalized growth mostly below about 0.91 (no sharp cut-off); inconclusive = no clear call, values can overlap the other calls; inactive = mostly above about 0.92. This is one part of the list.

Assay: chemical genetic growth profiling, strain panel (AID 1159580);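 also: tested at 20 µM; growth read once vehicle control cultures reached saturation at 30 °C; 1 = growth at the plate median or of vehicle wells; lower values mean less growth of the strain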
Conditions: S. cerevisiae deletion strains, growth OD

Measured: normalized growth

CCOC(=O)[C@H](CCc1ccccc1)N[C@@H](C)C(=O)N1CCC[C@H]1C(=O)O
inactive: locus YAL021C, strain ccr4, stronger effect = lower value 0.98 | locus YAL026C, strain drs2, stronger effect = lower value 1 | locus YAL030W, strain snc1, stronger effect = lower value 0.992 | locus YBL061C, strain skt5, stronger effect = lower value 0.987 | locus YBR009C, strain hhf1, stronger effect = lower value 1.01 | locus YBR021W, strain FUR4, stronger effect = lower value 1.01 | locus YBR023C, strain chs3, stronger effect = lower value 0.988 | locus YBR171W, strain sec66, stronger effect = lower value 0.979 | locus YBR229C, strain ROT2, stronger effect = lower value 1 | locus YBR231C, strain swc5, stronger effect = lower value 1 | locus YBR279W, strain paf1, stronger effect = lower value 0.973 | locus YCL011C, strain gbp2, stronger effect = lower value 0.976 | locus YCL016C, strain dcc1, stronger effect = lower value 0.969 | locus YCL029C, strain bik1, stronger effect = lower value 1.02 | locus YCL061C, strain MRC1, stronger effect = lower value 1.01 | locus YCL069W, strain vba3, stronger effect = lower value 0.988 | locus YCR088W, strain abp1, stronger effect = lower value 0.995 | locus YDL005C, strain med2, stronger effect = lower value 0.995 | locus YDL035C, strain GPR1, stronger effect = lower value 1.03 | locus YDL040C, strain nat1, stronger effect = lower value 0.992 | locus YDL074C, strain BRE1, stronger effect = lower value 1.02 | locus YDL101C, strain DUN1, stronger effect = lower value 1.01 | locus YDL134C, strain PPH21, stronger effect = lower value 1.01 | locus YDL185W, strain tfp1, stronger effect = lower value 1.01 | locus YDL192W, strain arf1, stronger effect = lower value 1.01 | locus YDR001C, strain nth1, stronger effect = lower value 0.996 | locus YDR069C, strain doa4, stronger effect = lower value 0.984 | locus YDR101C, strain arx1, stronger effect = lower value 0.994 | locus YDR137W, strain rgp1, stronger effect = lower value 0.988 | locus YDR159W, strain sac3, stronger effect = lower value 0.937 | locus YDR162C, strain NBP2, stronger effect = lower value 1.01 | locus YDR195W, strain ref2 0.981 | locus YDR297W, strain sur2, stronger effect = lower value 1 | locus YDR318W, strain mcm21, stronger effect = lower value 1.02 | locus YDR334W, strain swr1, stronger effect = lower value 0.998 | locus YDR335W, strain msn5, stronger effect = lower value 0.991 | locus YDR388W, stronger effect = lower value 1.02 | locus YDR392W, strain spt3, stronger effect = lower value 0.923 | locus YDR502C, strain sam2, stronger effect = lower value 1.01 | locus YEL003W, strain gim4, stronger effect = lower value 1 | locus YEL037C, strain rad23, stronger effect = lower value 0.988 | locus YEL061C, strain CIN8 (second series), stronger effect = lower value 0.999 | locus YEL061C, strain CIN8, stronger effect = lower value 0.999 | locus YER015W, strain faa2, stronger effect = lower value 1 | locus YER016W, strain bim1, stronger effect = lower value 0.98 | locus YER110C, stronger effect = lower value 1.02 | locus YER111C, strain swi4, stronger effect = lower value 0.985 | locus YER155C, strain BEM2 (second series), stronger effect = lower value 1.02 | locus YER155C, strain BEM2, stronger effect = lower value 0.996 | locus YER167W, strain BCK2, stronger effect = lower value 0.997 | locus YFR010W, strain ubp6, stronger effect = lower value 1.01 | locus YGL078C, strain dbp3, stronger effect = lower value 1.01 | locus YGL086W, strain mad1, stronger effect = lower value 0.998 | locus YGL167C, strain pmr1, stronger effect = lower value 0.99 | locus YGL173C, strain kem1, stronger effect = lower value 0.995 | locus YGL227W, strain vid30, stronger effect = lower value 0.996 | locus YGL240W, strain doc1, stronger effect = lower value 0.985 | locus YGL248W, strain PDE1, stronger effect = lower value 1 | locus YGL253W, strain hxk2, stronger effect = lower value 0.987 | locus YGR078C, strain PAC10, stronger effect = lower value 1.02 | locus YGR135W, strain pre9, stronger effect = lower value 1.02 | locus YGR252W, strain gcn5, stronger effect = lower value 1.05 | locus YHR013C, strain ard1, stronger effect = lower value 0.967 | locus YHR027C, strain rpn1, stronger effect = lower value 1.01 | locus YHR030C, strain SLT2, stronger effect = lower value 0.998 and 1.03 | locus YHR079C, strain IRE1 (second series), stronger effect = lower value 1.01 | locus YHR079C, strain IRE1, stronger effect = lower value 1.05 | locus YHR094C, strain hxt1, stronger effect = lower value 1.01 | locus YHR129C, strain ARP1, stronger effect = lower value 0.998 | locus YHR142W, strain chs7, stronger effect = lower value 0.98 | locus YHR200W, strain rpn10, stronger effect = lower value 1.01 | locus YIL066C, strain RNR3, stronger effect = lower value 1.01 | locus YIL073C, strain SPO22, stronger effect = lower value 1.07 | locus YIL125W, strain kgd1, stronger effect = lower value 1.01 | locus YIR030C, strain dcg1, stronger effect = lower value 1.01 | locus YJL092W, strain hpr5, stronger effect = lower value 1 | locus YJL095W, strain BCK1 (second series), stronger effect = lower value 1 | locus YJL095W, strain BCK1, stronger effect = lower value 1.02 and 1.03 | locus YJL115W, strain asf1, stronger effect = lower value 0.989 | locus YJL129C, strain trk1, stronger effect = lower value 0.954 | locus YJL134W, strain LCB3, stronger effect = lower value 1 | locus YJL154C, strain vps35, stronger effect = lower value 0.99 | locus YJL164C, strain tpk1, stronger effect = lower value 0.98 | locus YJL166W, strain qcr8, stronger effect = lower value 1 | locus YJL168C, strain set2, stronger effect = lower value 1.01 | locus YJL187C, strain SWE1 (second series), stronger effect = lower value 1.01 | locus YJR043C, strain POL32, stronger effect = lower value 1.03 | locus YJR066W, strain TOR1, stronger effect = lower value 0.985
